CYP2C19 inhib: blocks human cytochrome P450 2C19. P33261. 96,000 compounds, 21% hits. CYP2C19 Supersomes, luciferin-H EGE luminescence, 30 min. AID 778. inhibition, % at 5 µM;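 active = CYP2C19 inhibition above a set limit at 5 µM in the primary screen, cut at about 50% in these data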;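 note: plate controls were negative control wells for no effect and 2.5 mM tranylcypromine positive control for full effect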
CYP2C9 inhib: inhibitors of human CYP2C9; inhibition, % at 5 µM; CYP2C9 Supersomes, luciferin-H conversion, luminescence; P11712; 96,000 compounds, 20% hits;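 active = blocking of liver enzyme CYP2C9 beyond about 50% at 5 µM, limit read from the data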
sEH activator: soluble epoxide hydrolase (human) activation. P34913. purified human sEH enzymatic activity, activator screen. activation, % at 2 µM. 91,000 compounds, 0.04% hits. AID 717; in the data active = activation above about 37%
CYP2C9 activ: CYP2C9 (human) activation | P11712 | recombinant CYP2C9, luciferin-H conversion, luminescence; stronger effect = higher value; factor 1 = untreated enzyme, 0 = blocked | activation factor at 5 µM | 96,000 compounds, 1.4% hits;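 active = activation factor of 2 or more for CYP2C9 at a 5 µM dose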;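 note: 0 = sulfaphenazole-blocked wells and 1 = vehicle-only wells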
CYP2C19 act: cytochrome P450 2C19 (human) activation. activation factor at 5 µM. 96,000 tested, under 10 active. P33261. recombinant CYP2C19, luciferin-H EGE luminescence; stronger effect = higher value; 0 = fully inhibited enzyme, 1 = untreated enzyme. AID 1025;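 active = activation factor of at least 2 at 5 µM in the primary screen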;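 note: 0 = wells with 2.5 mM tranylcypromine and 1 = vehicle-only wells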
sEH inh: blocks human soluble epoxide hydrolase activity; recombinant human sEH enzymatic activity assay; inhibition, % at 2 µM; 91,000 compounds, 0.34% hits; AID 707; in the data active = inhibition above about 80%
* hit, by the source's call. Shown are actives, neighbours in structure and some others; about 27% of the full set was active somewhere.

For COc1cc(OC)cc(C(=O)OCc2cc3ccccc3[nH]c2=O)c1 the results were CYP2C19 inhib 15, CYP2C9 inhib 2, sEH activator 3, CYP2C9 activ 1, CYP2C19 act 0.9 and sEH inh -4.
For CCOc1cc(/C=N/NC(=O)COc2ccc(C)cc2)ccc1OC(=O)c1cccs1 the results were CYP2C19 inhib 43, CYP2C9 inhib 69*, sEH activator 1, CYP2C9 activ 0.3, CYP2C19 act 0.6 and sEH inh -3.
Cn1c(=O)c2c(nc(Oc3ccccn3)n2C)n(C)c1=O was read as CYP2C19 inhib -7, CYP2C9 inhib -2, CYP2C9 activ 1 and CYP2C19 act 1.1.
`O=C(Cn1c(=O)oc2ccccc21)c1ccccc1` gave CYP2C19 inhib 93*, CYP2C9 inhib 25, sEH activator 2, CYP2C9 activ 0.7, CYP2C19 act 0.1 and sEH inh -4.
COc1ccc(N(C(=O)c2ccco2)S(=O)(=O)c2cc(Cl)c(Cl)cc2Cl)cc1 was read as CYP2C19 inhib 97*, CYP2C9 inhib 94*, sEH activator -3, CYP2C9 activ 0.1, CYP2C19 act 0 and sEH inh 6.
`O=S(=O)(NCC(c1cccnc1)N1CCOCC1)c1cccs1` (stereo not drawn) gave sEH activator 5 and sEH inh -4.
O=C1Nc2ccccc2/C1=N\c1sc2c(c1C(=O)Nc1ccccc1)CCCC2 was read as sEH activator 4 and sEH inh 1.
COc1cc(-c2nc(S(=O)(=O)c3ccc(C)cc3)c(N(C)C)o2)cc(OC)c1OC was read as CYP2C19 inhib 13, CYP2C9 inhib 56*, sEH activator -15, CYP2C9 activ 0.4, CYP2C19 act 0.9 and sEH inh 14.
Screening O=S(=O)(N1CCCCC1)n1nnc2ccccc21 returned CYP2C19 inhib 82*, CYP2C9 inhib -16, sEH activator 1, CYP2C9 activ 1.2, CYP2C19 act 0.2 and sEH inh -3.
For CSc1nc(C)c2c(c1C#N)CCCC2 the results were CYP2C19 inhib 18, CYP2C9 inhib -27, CYP2C9 activ 1.3 and CYP2C19 act 0.8.
For Cc1cc(C)c2[nH]c(=O)c(C(c3nnnn3CC3CCCO3)N3CCCC(C)C3)cc2c1 (stereo not drawn) the results were CYP2C19 inhib 34, CYP2C9 inhib 21, sEH activator 3, CYP2C9 activ 0.8, CYP2C19 act 0.7 and sEH inh -3.
Screening Cc1occc1-c1nnc(SCC(=O)NCc2ccc3c(c2)OCO3)n1CC(C)C returned CYP2C19 inhib 21, CYP2C9 inhib 16, sEH activator -1, CYP2C9 activ 0.8, CYP2C19 act 0.8 and sEH inh 0.
Cc1csc(SCC(=O)Nc2nc(-c3ccccc3)cs2)n1 was read as CYP2C19 inhib 28, CYP2C9 inhib 25, sEH activator 5, CYP2C9 activ 0.8, CYP2C19 act 0.7 and sEH inh -7.
`CCOc1cc(C2C(C(=O)OC)=C(C)N=C3SC(C)C(=O)N32)ccc1OC(C)=O` (stereo not drawn) gave CYP2C19 inhib 64*, CYP2C9 inhib 59*, CYP2C9 activ 0.4 and CYP2C19 act 0.4.
CCn1cc(S(=O)(=O)CC(=O)NC2CCCCC2)c2ccccc21 was read as CYP2C19 inhib 32, CYP2C9 inhib 3, CYP2C9 activ 1 and CYP2C19 act 0.7.
COc1cccc(C2CC(c3ccc(C)cc3)Nc3nc(N)nn32)c1 (stereo not drawn) was read as CYP2C19 inhib 9, CYP2C9 inhib -3, CYP2C9 activ 1 and CYP2C19 act 0.9.
Screening Cc1ccsc1/C=C/c1ccc2cccc(O)c2n1 returned CYP2C19 inhib 57*, CYP2C9 inhib 73*, sEH activator 4, CYP2C9 activ 0.3, CYP2C19 act 0.4 and sEH inh -5.
Cc1ccnc(NC(=O)CCC(=O)N(CC(=O)NC2CCCCC2)CC2CCCO2)c1 (stereo not drawn) was read as CYP2C19 inhib 9, CYP2C9 inhib 31, sEH activator -4, CYP2C9 activ 0.7, CYP2C19 act 0.9 and sEH inh 5.
For Cc1ccc2c(c1)CN1CN2Cc2cc(C)ccc21 the results were CYP2C19 inhib 54*, CYP2C9 inhib 42, CYP2C9 activ 0.6 and CYP2C19 act 0.5.

Bioassay records from PubChem BioAssay.
